In PubChem BioAssay (Tox21):
Results filed as inconclusive are left out. Activity calls are given as the source filed them. Unless noted, the call rests on the fitted dose curve; in most records, active means well fitted curve in the direction sought with a large enough effect in the repeat runs; inconclusive means weak or mixed curves; inactive means no such curve, though single readings can be large; an effect the other way counts as inactive or inconclusive.

Key:
[1] = qHTS assay to identify small molecule agonists of the hypoxia (HIF-1) signaling pathway - cell viability counter screen (AID 1224844; calls by dose curve; further: nearly all actives have a fitted effect of over 50% in size)
How it was run: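 Multiplexed with the HRE beta-lactamase assay, this viability read used CellTiter-Glo luminescence (30 min, RT) on HRE-bla ME-180 cells treated 17 hrs with compounds in 0.5% dialyzed FBS medium.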

[2] = qHTS assay to identify small molecule agonists of H2AX (AID 1224845; active means well fitted activation curve with a large enough effect in the signal ratio in the repeat runs, not every such curve was filed as active; the % refers to the signal ratio)
How it was run: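 Wild-type CHO-K1 cells plated overnight, then exposed 3 hr at 37C to compounds at 15 concentrations (0.76% DMSO). Lysed, then HTRF anti-pH2AX(S139)-cryptate/anti-H2AX-d2 detection after 24 hr at room temperature; emissions 665 and 620 nm.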

[3] = qHTS assay to identify small molecule agonists of the hypoxia (HIF-1) signaling pathway (AID 1224846; active means well fitted activation curve with a large enough effect in the signal ratio in the repeat runs, not every such curve was filed as active; the % refers to the signal ratio)
How it was run: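 Hypoxia-pathway activation was scored as increased beta-lactamase from an HRE-controlled reporter in ME-180 cells; plated at 2,000 cells per well with 0.5% dialyzed FBS, they were exposed 17 hrs to compounds and then given CCF4-AM.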

[4] = qHTS assay to identify small molecule agonists of H2AX - cell viability counter screen (AID 1224847; calls by dose curve; further: top concentration of the series differs between compounds; nearly all actives have a fitted effect of over 30% in size)
How it was run: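 Read-out: CellTiter-Glo luminescence, 30 min RT. Cells: wild-type CHO-K1, 1000/well, 10% FBS, plated overnight at 37C. Treatment: 15 concentrations, 3 hr, 37C, 0.76% DMSO.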

[5] = qHTS assay to identify small molecule antagonists of the estrogen related receptor (ERR) signaling pathway from Tox21 library (AID 1224848); further: nearly all actives have a fitted effect of over 50% in size
How it was run: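 Screening used an ERR reporter line supplied by NTP, exposed for 18 h at 37 C to library compounds delivered in DMSO. Signal was luciferase luminescence developed with ONE-Glo at room temperature for 30 min.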

[6] = qHTS RealTime-Glo MT Cell Viability Assay in HepG2 cells - 24 hour (AID 1224867); further: nearly all actives have a fitted effect of over 50% in size
How it was run: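 Cell number in HepG2 cultures estimated from NanoLuc luminescence generated by metabolic reduction of a prosubstrate by living cells. The homogeneous, nonlytic format allowed repeated reads at 0, 8, 16, 24, 32 and 40 h of compound exposure.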

[7] = qHTS assay to identify small molecule agonists of the estrogen related receptor (ERR) signaling pathway from Tox21 library (AID 1224849; calls by dose curve; further: nearly all actives have a fitted effect of over 15% in size); conditions: ERR reporter cell line, ONE-Glo luciferase, 18 h; at 92.4 µM (top of the series) unless noted
How it was run: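 Six hours post-seeding at 37 C/5% CO2, ERR cells receive DMSO-solubilised compounds; after 18 h at 37 C, ONE-Glo reagent is applied and luminescence recorded.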

[8] = qHTS RealTime-Glo MT Cell Viability Assay in HEK293 cells - 32 hour (AID 1224868); further: top concentration of the series differs between compounds; nearly all actives have a fitted effect of over 50% in size
How it was run: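 Homogeneous bioluminescent viability format in HEK293 cells (600 cells/well). Following 5 h at 37 C/5% CO2, 23 nL compound was pintooled; the signal was measured repeatedly during 40 h incubation.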

[9] = A CellTox Green Cytotoxicity Assay to monitor cytotoxicity in HEK293 cells - 0 hour (AID 1224869); further: nearly all actives have a fitted effect of over 50% in size
How it was run: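 Seeding of HEK293 cells together with cytotoxicity dye preceded a 5 h incubation at 37 C/5% CO2. Test compounds in DMSO were then added and fluorescence monitored across 40 h.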

[10] = qHTS RealTime-Glo MT Cell Viability Assay in HepG2 cells - 40 hour (AID 1224870); further: nearly all actives have a fitted effect of over 50% in size
How it was run: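 HepG2 cells mixed with RealTime-Glo MT reagents (NanoLuc plus cell-permeant prosubstrate) were seeded at 600 cells/well, incubated 5 h at 37 C/5% CO2, then pinned with compounds in DMSO; nonlytic luminescence tracked viability during 40 h treatment.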
On the % scale 0 is the no-effect control and ±100 the full control effect.

COC[C@@H](NC(C)=O)C(=O)NCc1ccccc1
inactive: Potency [1] | outcome [2] | outcome [3] | Potency [4] | Potency [5] | Potency [6]

COc1cccc(C=O)c1
inactive: Potency [1] | outcome [2] | outcome [3] | Potency [4] | Potency [5] | activity change, positive = activation [7] 0.51% | Potency [6] | Potency [8] | outcome [9] | Potency [10]

CNC(=O)Oc1cc(C)c(N(C)C)c(C)c1
inactive: Potency [1] | outcome [2] | outcome [3] | Potency [4] | Potency [5] | activity change, positive = activation [7] 4.59% | Potency [6] | Potency [8] | Potency [10]

O=C(CCl)NCO
inactive: Potency [1] | outcome [2] | outcome [3] | Potency [4] | Potency [5] | activity change, positive = activation [7] 7.02% | Potency [6] | Potency [8] | Potency [10]

Nc1c(Cl)c(F)nc(OCC(=O)O)c1Cl
inactive: Potency [1] | outcome [2] | outcome [3] | Potency [4] | Potency [5] | activity change, positive = activation [7] 0.0677% | Potency [6] | Potency [8] | outcome [9]

CC[C@@H](CO)NC(=O)[C@@H]1C=C2c3cccc4[nH]cc(c34)C[C@H]2N(C)C1
inactive: Potency [1] | outcome [2] | outcome [3] | Potency [4] | Potency [5] | activity change, positive = activation [7] -0.565% [at 42.5 µM] | Potency [6] | Potency [8] | outcome [9] | Potency [10]

O=C(O)CBr
inactive: Potency [1] | outcome [2] | outcome [3] | Potency [4] | Potency [5] | activity change, positive = activation [7] -0.0549% | Potency [6] | Potency [8] | Potency [10]

CCN(CC)CCOC(=O)C(O)(c1ccccc1)c1ccccc1
inactive: Potency [1] | outcome [2] | outcome [3] | Potency [4] | Potency [5] | activity change, positive = activation [7] 2.32% [at 42.5 µM] | Potency [6] | Potency [8] | outcome [9] | Potency [10]

C=CC(=O)OCCN(C)C
inactive: Potency [1] | outcome [2] | outcome [3] | Potency [4] | Potency [5] | Potency [6]

Cc1ccc(S(=O)(=O)N[C@@H](CCCCN)C(=O)CCl)cc1
inactive: Potency [1] | outcome [2] | outcome [3] | Potency [4] | Potency [5] | activity change, positive = activation [7] 0.318% [at 42.5 µM] | Potency [6] | Potency [8] | Potency [10]

CC1=C2[C@H]3OC(=O)[C@@H](C)[C@@H]3CC[C@@]2(C)C=CC1=O
inactive: Potency [1] | outcome [2] | outcome [3] | Potency [4] | Potency [5] | Potency [6]

COc1cccc([C@@]2(O)CCCC[C@@H]2CN(C)C)c1
inactive: Potency [1] | outcome [2] | outcome [3] | Potency [4] | Potency [5] | activity change, positive = activation [7] 1.87% [at 42.5 µM] | Potency [6] | Potency [8] | outcome [9] | Potency [10]

CON(C)C(=O)Nc1ccc(Br)c(Cl)c1
inactive: Potency [1] | outcome [2] | outcome [3] | Potency [4] | Potency [5] | activity change, positive = activation [7] 0.491% | Potency [6] | Potency [10]
